Common to all, as to assay: NCI-60 one-dose screen, 48 h (100 = growth as untreated, 0 = no growth, -100 = all killed)
One test concerns NCI-H23 lung. The note with it: 10 µM unless noted.
The next test deals with NCI-H226 lung. The note with it: 10 µM unless noted.
The test system of a further test is NCI-H322M lung. The note with it: 10 µM unless noted.
A further test deals with HOP-62 NSCLC. The note with it: 10 µM unless noted.
For the next test, the system named is NCI-H460 lung. The conditions noted are these: 10 µM unless noted.
For a further test, the system named is HOP-92 NSCLC. The note with it: 10 µM.
For a further test, the system named is NCI-H522 lung. The note with it: 10 µM unless noted.
For the next test, the system named is A549/ATCC NSCLC. The note with it: 10 µM unless noted.
In the next test the test system is 786-0 renal. The note with it: 10 µM unless noted.
A further test deals with DU-145 prostate. The note with it: 10 µM unless noted.
The test system of another test is K-562 leukemia. The conditions noted are these: 10 µM unless noted.
For another test, the system named is MALME-3M melanoma. The conditions noted are these: 10 µM unless noted.
Another test deals with MDA-MB-231 breast. The conditions noted are these: 10 µM unless noted.
For another test, the system named is RXF 393 renal. The conditions noted are these: 10 µM unless noted.
For another test, the system named is SF-268 CNS. The note with it: 10 µM unless noted.
The test system of another test is SF-295 CNS. The note with it: 10 µM unless noted.
The test system of a further test is SF-539 CNS. The note with it: 10 µM unless noted.
For a further test, the system named is UACC-257 melanoma. The note with it: 10 µM unless noted.
In another test the test system is COLO 205 colon. The conditions noted are these: 10 µM unless noted.

This is part of a sample that, as a whole, favours compounds with a hit. Of some 83,000 tested, about 20% had one in any assay.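 Method: cells in 96-well plates; compound added at one concentration; 48 h incubation; percent growth measured; values under 10 scored active.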 Values without a mark were called inactive. Active and inactive are the calls of the source.

As for `CCN1CCN(Cc2cn(-c3ccc(S(N)(=O)=O)cc3)nn2)CC1`, the growth in the test on NCI-H23 lung is 108%; in the test with NCI-H226 lung it was 96.5%; in the test with NCI-H322M lung, 106%; with HOP-62 NSCLC, 107%; in the test on NCI-H460 lung, 108%; in the test with HOP-92 NSCLC, 104%. For the same compound, the growth with NCI-H522 lung is 97.8%; in the test with A549/ATCC NSCLC, 109%; in the test on 786-0 renal it was 102%; in the test on DU-145 prostate, 108%; in the test with K-562 leukemia it was 104%; in the test on MALME-3M melanoma it was 111%. Further, the growth was 104% with MDA-MB-231 breast; 116% in the test on RXF 393 renal; 103% in the test with SF-268 CNS; 105% in the test on SF-295 CNS; 99.3% with SF-539 CNS; 107% with UACC-257 melanoma.

Take `C#Cc1ccc(C(=O)NCc2ccc(/C=C/C(=O)c3nccn3C)cc2)cc1`: the growth in the test with NCI-H23 lung is 10%; in the test on NCI-H226 lung, 31.9%; in the test on NCI-H322M lung, 12.5%; in the test on HOP-62 NSCLC, 27.5%; in the test with NCI-H460 lung, -45.4% (active); with HOP-92 NSCLC, -0.611% (active). For the same compound, the growth with NCI-H522 lung is 25.9%; in the test with A549/ATCC NSCLC, 13.4%; in the test on 786-0 renal, 19.3%; with COLO 205 colon, 22.8%; in the test with DU-145 prostate, 21%; in the test with K-562 leukemia, 18.8%. Also, the growth in the test on MALME-3M melanoma is 69.5%; with MDA-MB-231 breast, 16.1%; with SF-268 CNS, 13.5%; with SF-295 CNS, 20.7%; in the test with SF-539 CNS, -17% (active); in the test with UACC-257 melanoma it was 67.7%.

Consider `C#Cc1nc(/C=C/C(=O)c2nccn2C)cs1`, for which the growth was -69.3% (active) in the test with NCI-H23 lung; 4.67% (active) with NCI-H226 lung; 28.5% with NCI-H322M lung; -44.9% (active) with HOP-62 NSCLC; -47.2% (active) in the test with NCI-H460 lung; -71% (active) in the test on HOP-92 NSCLC. Further, the growth in the test on NCI-H522 lung was -60.1% (active); in the test with A549/ATCC NSCLC, -3.96% (active); in the test on 786-0 renal, -65.9% (active); in the test with COLO 205 colon it was -30.6% (active); with DU-145 prostate, -45.6% (active); with K-562 leukemia, -16.8% (active). For the same compound, the growth was -75.6% (active) with MALME-3M melanoma; -64.7% (active) with MDA-MB-231 breast; -54.2% (active) with SF-268 CNS; -87.8% (active) in the test on SF-295 CNS; -82.7% (active) in the test with SF-539 CNS; -19% (active) in the test on UACC-257 melanoma.

As for `Cn1ccnc1C(=O)/C=C/c1ccc(NC(=O)c2c(F)c(F)c(F)c(F)c2F)cc1`, the growth in the test with NCI-H23 lung was 97.6%; in the test with NCI-H226 lung, 103%; in the test with NCI-H322M lung, 94.8%; in the test with HOP-62 NSCLC, 120%; with NCI-H460 lung, 105%; in the test with HOP-92 NSCLC, 123%. Besides, the growth in the test with NCI-H522 lung is 94.3%; in the test on A549/ATCC NSCLC, 101%; in the test on 786-0 renal it was 101%; in the test with COLO 205 colon, 124%; in the test on DU-145 prostate it was 106%; in the test with K-562 leukemia it was 80.7%. Further, the growth in the test with MALME-3M melanoma was 104%; in the test with MDA-MB-231 breast, 108%; in the test on SF-268 CNS, 96%; in the test with SF-295 CNS it was 106%; in the test on SF-539 CNS it was 108%; with UACC-257 melanoma, 113%.

For the compound `CCOC(=O)C(=O)/C(=C\c1ccc(Cl)cc1)C(=O)N1C(=S)NC(=O)C1CC(C)C` (stereo unspecified), the growth in the test with NCI-H23 lung was 96.5%; with NCI-H226 lung, 92%; in the test on NCI-H322M lung it was 95.3%; in the test on HOP-62 NSCLC, 95.6%; in the test on NCI-H460 lung, 102%; with HOP-92 NSCLC it was 86.8%. Besides, the growth is 91.7% in the test on NCI-H522 lung; 104% with A549/ATCC NSCLC; 103% with 786-0 renal; 109% in the test with COLO 205 colon; 85.2% in the test with DU-145 prostate; 102% in the test with K-562 leukemia. Also, the growth in the test on MALME-3M melanoma is 99.8%; in the test with MDA-MB-231 breast, 90.8%; with SF-268 CNS it was 100%; in the test on SF-295 CNS it was 99.9%; with SF-539 CNS, 103%; in the test on UACC-257 melanoma, 105%.

For `C=CCn1c(SCC(=O)Nc2ccc(C(=O)/C=C/c3cccc([N+](=O)[O-])c3)cc2)nnc1-c1c[nH]c2ccccc12`, the growth with NCI-H23 lung is 94.1%; in the test on NCI-H226 lung, 74.2%; in the test on NCI-H322M lung, 91.2%; with HOP-62 NSCLC, 106%; in the test on NCI-H460 lung, 102%; in the test with HOP-92 NSCLC it was 101%. The growth is 78.9% in the test with NCI-H522 lung; 93.9% in the test with A549/ATCC NSCLC; 106% with 786-0 renal; 110% in the test with COLO 205 colon; 97% in the test on DU-145 prostate; 86.6% in the test with MALME-3M melanoma. In addition, the growth in the test on MDA-MB-231 breast was 85.2%; in the test with SF-268 CNS it was 84%; with SF-295 CNS, 91%; with SF-539 CNS it was 96.4%; in the test on UACC-257 melanoma it was 103%.

With `COc1c(N2CC3CCCNC3C2)c(F)cc2c(=O)c(C(=O)N/N=C/c3ccc(Br)cc3)cn(C3CC3)c12` (stereo unspecified), the growth in the test with NCI-H23 lung is 88.3%; in the test with NCI-H226 lung it was 91.4%; in the test with NCI-H322M lung, 89%; with HOP-62 NSCLC, 88.4%; with NCI-H460 lung, 86%; in the test with HOP-92 NSCLC, 57.9%. Also, the growth with NCI-H522 lung was 77.6%; with A549/ATCC NSCLC it was 83.1%; in the test on 786-0 renal, 85.3%; in the test with COLO 205 colon, 100%; with DU-145 prostate it was 85.5%; in the test with K-562 leukemia, -18.5% (active). For the same compound, the growth is 82.8% with MALME-3M melanoma; 56.1% in the test with MDA-MB-231 breast; 82.4% with SF-268 CNS; 101% with SF-295 CNS; 72.7% in the test with SF-539 CNS; 100% with UACC-257 melanoma.

As for `CC(C)C[C@@H]1N[C@@]2(C(=O)Nc3ccccc32)[C@@H](c2ccc(F)cc2)[C@@H]1C(=O)c1ccc(O)cc1`, the growth in the test with NCI-H23 lung is 91.6%; in the test with NCI-H226 lung, 92.7%; in the test on NCI-H322M lung, 99.1%; in the test with HOP-62 NSCLC, 88.9%; with NCI-H460 lung, 101%; in the test with HOP-92 NSCLC it was 74.3%. Moreover, the growth in the test on NCI-H522 lung is 79.6%; in the test with A549/ATCC NSCLC it was 85.1%; in the test on 786-0 renal it was 93.2%; in the test with COLO 205 colon, 110%; with DU-145 prostate it was 102%; in the test with K-562 leukemia, 89.7%. The growth in the test on MALME-3M melanoma is 84.3%; with MDA-MB-231 breast, 82.4%; with SF-268 CNS it was 88.7%; with SF-295 CNS, 100%; in the test with SF-539 CNS it was 93.3%; with UACC-257 melanoma it was 112%.

For the compound `O=C(CSc1nc2ccccc2c(=O)n1-c1ccc(Cl)cc1)N/N=C/c1ccc(N2CCCCC2)cc1`, the growth in the test on NCI-H23 lung is 65.9%; with NCI-H226 lung it was 38.2%; in the test with NCI-H322M lung, 77%; in the test on HOP-62 NSCLC, 18.4%; in the test with NCI-H460 lung, 9.74% (active); with HOP-92 NSCLC, 62.3%. For the same compound, the growth in the test on NCI-H522 lung is 88.1%; in the test with A549/ATCC NSCLC, 49.4%; in the test on 786-0 renal, 7.2% (active); in the test with COLO 205 colon it was 82.1%; with DU-145 prostate, 29.1%; with K-562 leukemia, 73.6%. Further, the growth is 64.2% in the test with MALME-3M melanoma; 72% in the test with MDA-MB-231 breast; 34.7% in the test on SF-268 CNS; 76.4% in the test on SF-295 CNS; 41.3% with SF-539 CNS; 97.1% in the test with UACC-257 melanoma.

(Values after PubChem BioAssay (NCI).)
